Bioassay records deposited in PubChem by National Center for Advancing Translational Sciences (NCATS).
An excerpt weighted towards active compounds, which were near 9.3% of everything screened.
SMN2 splice up: enhancers of SMN2 splice variant expression; HEK293 SMN2-luciferase splicing reporter, luminescence, 30-36 h; Potency, µM (doses to about 46.1 µM), inactives show at the highest dose activity change, positive = activation, actives largely listed as activators; 210,000 compounds, 2.8% hits; AID 1458; note: % of control where 0% means no effect; nearly all actives have a fitted effect of over 55% in size
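qHTS luciferase splicing reporter: luminescence rises when SMN2 exon 7 is included in transfected HEK293 cells. Compound exposure lasted 30-36 h at 37C, with 4.5 mM final sodium butyrate as control, followed by a ONE-Glo read.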
Rab9 promoter act: activators of Rab9 promoter; Huh7 Rab9 promoter-luciferase reporter, luminescence, 24 h; Potency, µM (series often up to 9.22 µM), inactives show top-dose activation, negative = inhibition, usual class: activators; 320,000 compounds, 2.8% hits; note: % of control where 0% means no effect; nearly all actives have a fitted effect of over 60% in size
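Promoter activation is measured as luciferase luminescence in Huh7 cells stably transfected with a Rab9 promoter–luciferase construct, following 24 h compound exposure at 37 °C and 10 min reagent incubation at ambient temperature.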
NPC1 prom act: activates the NPC1 promoter; Huh7 NPC1 promoter luciferase reporter, 24 h; Potency, µM (top dose mostly 9.22 µM), for inactives: at the highest dose activation, hits mostly activators; 320,000 compounds, 2.4% hits; AID 485313; note: % of control where 0% means no effect; nearly all actives have a fitted effect of over 60% in size
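Stably transfected Huh7 (NPC1 promoter→luciferase), 1500 cells/well in Opti-MEM + 10% FBS, 2 h settle, then compound 24 h at 37 °C. Luminescence after 10 min with Amplite reagent.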
FLuc counter: inhibits or activates purified firefly luciferase, miR-21 counter-screen; P08659; purified FLuc, Km substrates, luminescence inhibition; Potency, µM (titrated, usually from 57.5 µM), for inactives: at the top dose activity change, negative = inhibition, actives largely listed as inhibitors; 360,000 compounds, 6.9% hits; AID 588342;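 note: plate controls were vehicle for no effect and reference inhibitor for full effect; nearly all actives have a fitted effect of over 55% in size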
Target sequence (P08659 whole entry, looked up): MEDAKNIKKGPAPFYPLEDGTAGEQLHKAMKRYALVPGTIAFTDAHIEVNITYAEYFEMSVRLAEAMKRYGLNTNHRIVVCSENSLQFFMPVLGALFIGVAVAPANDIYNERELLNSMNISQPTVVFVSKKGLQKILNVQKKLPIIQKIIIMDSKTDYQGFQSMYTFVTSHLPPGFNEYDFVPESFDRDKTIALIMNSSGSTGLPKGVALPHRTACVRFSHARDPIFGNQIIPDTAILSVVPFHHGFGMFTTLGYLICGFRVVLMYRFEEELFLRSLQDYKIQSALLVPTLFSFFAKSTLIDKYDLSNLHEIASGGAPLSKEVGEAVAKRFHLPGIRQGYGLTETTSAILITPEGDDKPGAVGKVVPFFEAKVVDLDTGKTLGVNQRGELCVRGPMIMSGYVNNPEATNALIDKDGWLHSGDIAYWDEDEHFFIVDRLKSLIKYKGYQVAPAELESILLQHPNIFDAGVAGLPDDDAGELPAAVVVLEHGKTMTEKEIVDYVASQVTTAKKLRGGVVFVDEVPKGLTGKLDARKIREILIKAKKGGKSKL
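Biochemical qHTS of compounds, final roughly 60 µM downward over six points, against 10 nM purified firefly luciferase using Km concentrations of substrates (10 uM D-luciferin, 10 uM ATP) in Tris acetate pH 7.5 buffer; luminescence output.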
ELG1 genotoxic: genotoxicity induction in ELG1-luciferase HEK293T cells | HEK293T ELG1-luciferase reporter, luminescence, 16 h | Potency, µM (titrated, usually from 46 µM), for inactives: at the top dose activity change, positive = activation, actives largely listed as activators | 330,000 compounds, 1.3% hits | AID 504466; note: % of control where 0% means no effect; nearly all actives have a fitted effect of over 60% in size
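After overnight (16 hr) compound treatment at 37 °C, ELG1-luciferase HEK293T cells were lysed with ONE-Glo; luminescence quantified 30 min later at room temperature.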
ELG1 DNA repair: inhibitors of ELG1-dependent DNA repair in HEK293T cells; HEK293T ELG1-luciferase reporter, luminescence, 16 h; DNA damage induced by 5-fluorouridine; Potency, µM (series often up to 46.1 µM), for inactives: at the top dose activity change, negative = inhibition, actives largely listed as inhibitors; 330,000 compounds, 2.3% hits; AID 504467; note: % is set by controls: 0 for no effect and ±100 for the full control effect; nearly all actives have a fitted effect of over 55% in size
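Overnight (16 hr) co-exposure of 2,000 cells/well to 5-fluorouridine and compound at 37 °C preceded detection. Luciferase was quantified via ONE-Glo luminescence; loss of signal denotes inhibition.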
The depositor's hits bear a star; ? = inconclusive; · = no result shown; [ ] = another dose, or the depositor's remark. Calls come from the whole dose curve; as a rule, active = well fitted curve in the direction sought with a large enough effect; inconclusive = small, poorly fitted or top-dose-only effect, or another doubt; inactive = no such curve, though single readings can be large; an effect the other way counts as inactive or inconclusive. Potency is the fitted concentration of half-maximal effect.

SMILES | SMN2 splice up | Rab9 promoter act | NPC1 prom act | FLuc counter | ELG1 genotoxic | ELG1 DNA repair
Cc1ccc(N=Nc2c(N)[nH]n3c(=O)cc(-c4ccccc4)nc23)cc1 | -74.1% | -3.1% | 0.9% | 9.53µM* | 1.5% | 4.1%
Cc1ccc(-c2nc3cc(NC(=O)c4cc5ccccc5o4)ccc3o2)cc1Cl | -4.1% | · | · | 5.9% | · | ·
CCCCNC(=O)CNC(=O)c1nn(-c2ccc(OC)cc2)c(=O)c2ccccc12 | · | -2.4% | -0.4% | 1.5% | 0.4% | -10.6%
Cn1c(CN2CCCC2)nc2cc(NC(=O)c3ccco3)ccc21 | ? | ? | 23.9% | ? | 14.6µM* | ?
Cc1ccc(C(=O)Nn2cnc3ccccc3c2=O)cc1C | · | 2.51µM* | 3.16µM* | 13.5µM* | ? | ?
Cc1cc(OCc2nc(-c3ccc(NC(=O)c4cccnc4)cc3)no2)ccc1Cl | -4.5% | -11.2% | -0.5% | -2.7% | -4.4% | 3.5%
Cc1cnc(C(=O)OCC(=O)c2ccc(C3CCCCC3)cc2)cn1 | · | -0.2% | 0.9% | ? | 6.1% | ?
CCc1ccc(OCC(=O)NC(Cc2c[nH]c3ccccc23)C(=O)O)cc1 (centres undefined) | -5.8% | · | · | ? | · | ·
O=C(CCc1ccc(S(=O)(=O)NCCc2ccccc2)cc1)Nc1ccc2c(c1)OCCO2 | -8.3% | 0.3% | -1.5% | 0.4% | -2.2% | 13µM*
O=C(Nc1ccc(N2CCOCC2)cc1)c1ccc(Br)o1 | · | 0.282µM* | 0.447µM* | 4.26µM* | ? | ?
O=C(Nc1ccccc1O)c1ccccc1O | -3.3% | 20.1% | ? | 9.53µM* | -12.1% | ?
O=C(/C=C/c1ccc(O)c(O)c1)OC(Cc1ccc(O)c(O)c1)C(=O)O (centres undefined) | 9.0% | -9.8% | -2.1% | -12.0% | 2.9% | 28.3%
Cc1csc(=Nc2c(C)n(C)n(-c3ccccc3)c2=O)n1Cc1ccccc1 | -25.4% | 2.3% | -5.4% | 6.0% | -4.1% | -25.2%
c1ccc([C@H]2CC3C[C@@H](c4ccccc4)N2O3)cc1 | -11.5% | -0.4% | -0.1% | 1.2% | -3.8% | 20.1%
COCc1nc(-c2ccc(-c3ccc(C)cc3)nc2OC)no1 | -2.8% | ? | 17.7% | 16.9µM* | 14.9% | ?
C(=N/N1CCN(c2ccccc2)CC1)/c1ccncc1 | · | -7.7% | -1.2% | -23.4% | -2.1% | 7.8%
COc1ccc(-c2nnc(SCc3c(C)noc3C)o2)cc1 | -10.9% | 0.0% | 16.8% | 19µM* | 0.6% | ?
Cc1csc(NC(=O)c2cc3c(s2)CCCC3)n1 | · | ? | 0.562µM* | 0.269µM* | ? | ?
Oc1cccc(N2Cc3ccccc3C2)c1 | · | -0.8%[1.84 µM] | -0.5% | ? | 10.7% | ?
Cc1cc(OCC(=O)N2CCN(c3ccccc3)CC2)c2c(C)c(C)c(=O)oc2c1 | · | 3.6% | -7.8% | 2.2% | 6.7%[9.26 µM] | ?
O=C(N/N=C\c1cccc(F)c1)c1ccc(-c2ccccc2)cc1 | · | 13.3% | 18.6% | -2.2% | 1.9% | ?
Cc1cccc2c(=O)c(-c3ccc4c(c3)OCO4)c(NC(=O)c3ccco3)oc12 | · | -0.4% | -4.6% | ? | -2.0% | 10.3µM*
CCCOc1ccc(N2C(=O)C/C(=C\c3ccccc3)C2=O)cc1 | · | -1.5% | -2.6% | 0.2% | -9.4% | -4.0%
O=C(NNC(=O)c1ccc(Cl)cc1Cl)Nc1ccccc1 | 11.9% | -1.4% | 0.9% | -2.9% | -0.6% | 0.2%
O=C(/C=C\c1ccco1)c1ccc(NC(=O)c2ccco2)cc1 | · | ? | ? | 10.7µM* | ? | ?
SMILES | SMN2 splice up | Rab9 promoter act | NPC1 prom act | FLuc counter | ELG1 genotoxic | ELG1 DNA repair
Cc1c(C(=O)Nc2cccc(Cl)c2)c2ccccn2c1CCc1ccncc1 | 8.0% | -5.6% | -2.5% | 16.9µM* | -8.1% | ?
CCN(CC)c1ccc(/C=N/NC(=O)c2ccc(Br)o2)cc1 | 11.2µM* | 3.16µM* | 2.24µM* | 3.01µM* | ? | ?
COc1ccc2c(c1OC)C(=O)N(c1ccc(C)cc1)C2 | · | 0.708µM* | 1.12µM* | 3.01µM* | 18.3µM* | ?
C=CCn1c(C)cc(C(=O)COC(=O)CNC(=O)c2ccccc2)c1C | -23.1% | -5.6% | -0.9% | 13.5µM* | 13.6% | ?
CCN(CC)C(=O)c1cccc(-c2ccc(OC)cc2)c1 | 6.3% | 10.9% | 9.3% | ? | ? | ?
COc1ccc(-c2nnc(SCC(=O)NCCC(C)C)nc2-c2ccc(OC)c(OC)c2)cc1OC | · | 7.1% | -2.3% | 0.0% | 1.7% | ?
Cc1csc(NC(=O)c2ccc(OCC3CCCO3)cc2)n1 (centres undefined) | 1.41µM* | 0.447µM* | ? | 5.36µM* | -6.8% | ?
Cn1cc(CNC(=O)c2cc(-c3ccc(Br)cc3)nc3ccccc23)cn1 | · | -0.2% | 8.2% | ? | -10.1% | -7.1%
COc1ccc(S(=O)(=O)Nc2cc3c(cc2NCc2ccccc2)n(C)c(=O)n3C)cc1OC | 3.55µM* | · | · | ? | · | ·
c1cncc(CNc2nc(-c3cccnc3)nc3ccccc23)c1 | · | -0.3% | 0.3% | 4.4% | -9.6% | -6.6%
NC(=O)C1CCN(C(=O)Nc2ccccc2)CC1 | 2.6% | · | -1.0% | 0.1% | -0.1% | 5.2%
CCOc1ccc(/C=N/NC(=O)c2[nH]ncc2Br)c(O)c1 | 3.55µM* | ? | ? | 2.13µM* | ? | ?
Cc1ccc(C(=O)Nc2ccc3c(c2)nc(CCNC(=O)c2ccco2)n3C)cc1 | · | 3.55µM* | 3.55µM* | ? | ? | ?
COc1ccccc1Cc1nc(-c2ccc(Br)o2)no1 | 8.0% | 11.7% | 15.6% | 19µM* | 9.2% | ?
CC(=O)Nc1cccc(NC(=O)c2cc3ccccc3o2)c1 | 11.2µM* | ? | 3.55µM* | 3.38µM* | 5.8µM* | ?
Cc1n[nH]c(=S)n(/N=C/c2cccs2)c1=O | · | 1.3% | -2.7% | 2.6% | -0.7% | 15.6%
CCCCCN(C(=O)CCC(=O)OCC(=O)c1c(C)cc(C)cc1C)c1c(N)n(CCCC)c(=O)[nH]c1=O | · | -0.2% | -0.1% | 0.8% | -8.3% | -16.6%
O=C(O)CN1C(=O)/C(=C\c2cccc(OCc3ccc(F)cc3)c2)SC1=S | · | 3.6% | -0.5% | ? | 0.1% | 0.0%
CC(=O)c1cc(C(=O)N2CCc3c([nH]c4ccccc34)C2CC(C)C)[nH]n1 (centres undefined) | · | -2.8% | 2.4% | -1.3% | -0.1% | ?
CC1CCN(C(=S)NCCc2ccccc2)CC1 | -1.8% | 2µM* | 3.55µM* | 10.7µM* | 7.31µM* | ?
O=C(Nc1cc(=O)[nH]c(=O)[nH]1)c1cc(Cl)ccc1Cl | · | -9.4% | -30.7% | 1.1% | 1.8%[9.26 µM] | ?
COc1ccc(NC(=O)c2cc(-c3ccccc3O)no2)cc1 | · | · | · | -10.7% | · | ·
